± gives the standard deviation of the averaged measurements. About 6,500 targets were measured; listed, in parts, are those with the largest changes and a random draw of the rest.
Compound: Nc1ncnc2c1ncn2[C@@H]1O[C@H](COP(=O)(O)OP(=O)(O)OP(=O)(O)O)[C@@H](O)[C@H]1O [adenosine triphosphate]
Assay: NP40-soluble protein abundance relative to vehicle (solubility fold change) (ratio); higher = more soluble protein in presence of ATP
How it was run: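 Each value is a fold change relative to the detergent-processed vehicle, calculated per replicate from vsn-normalised intensities. Jurkat crude lysate received eight concentrations (0.1 to 10 mM) for 10 min at room temperature and 3 min at 37 °C, then was solubilised in 0.8% NP40 with benzonase (60 min, 4 °C). The ultracentrifuged supernatant was TMT-labelled and run by LC-MS/MS in three independent experiments.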

Chain of UniProt Q86YR5 (Q86YR5 whole entry, one chain of several): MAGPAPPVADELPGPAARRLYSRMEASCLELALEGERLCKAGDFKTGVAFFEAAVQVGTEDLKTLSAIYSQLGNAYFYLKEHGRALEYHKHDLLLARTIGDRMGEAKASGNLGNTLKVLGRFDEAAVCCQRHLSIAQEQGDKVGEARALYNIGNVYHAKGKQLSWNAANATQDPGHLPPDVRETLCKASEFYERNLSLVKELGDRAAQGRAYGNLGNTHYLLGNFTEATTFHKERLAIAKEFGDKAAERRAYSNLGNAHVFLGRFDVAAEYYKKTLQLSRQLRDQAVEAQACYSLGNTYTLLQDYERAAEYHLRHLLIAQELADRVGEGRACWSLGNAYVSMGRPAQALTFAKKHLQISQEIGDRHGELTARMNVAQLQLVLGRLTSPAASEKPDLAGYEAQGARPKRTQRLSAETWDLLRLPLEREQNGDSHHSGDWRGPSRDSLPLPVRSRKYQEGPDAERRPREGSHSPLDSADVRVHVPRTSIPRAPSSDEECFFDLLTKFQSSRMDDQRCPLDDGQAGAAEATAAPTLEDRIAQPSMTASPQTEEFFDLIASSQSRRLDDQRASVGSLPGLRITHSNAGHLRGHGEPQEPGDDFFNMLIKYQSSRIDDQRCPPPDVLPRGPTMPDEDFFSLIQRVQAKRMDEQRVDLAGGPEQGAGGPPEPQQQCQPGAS
Chain of UniProt Q9H9Q2 (Q9H9Q2 whole entry, one chain of several): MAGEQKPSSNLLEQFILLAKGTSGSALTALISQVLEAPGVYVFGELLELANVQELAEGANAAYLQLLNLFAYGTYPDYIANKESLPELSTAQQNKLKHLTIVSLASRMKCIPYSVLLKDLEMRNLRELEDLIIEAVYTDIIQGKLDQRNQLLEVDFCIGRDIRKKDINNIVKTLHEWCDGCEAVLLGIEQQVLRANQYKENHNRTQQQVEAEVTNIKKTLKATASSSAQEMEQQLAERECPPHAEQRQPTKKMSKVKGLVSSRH
Chain of UniProt O00560 (O00560 whole entry): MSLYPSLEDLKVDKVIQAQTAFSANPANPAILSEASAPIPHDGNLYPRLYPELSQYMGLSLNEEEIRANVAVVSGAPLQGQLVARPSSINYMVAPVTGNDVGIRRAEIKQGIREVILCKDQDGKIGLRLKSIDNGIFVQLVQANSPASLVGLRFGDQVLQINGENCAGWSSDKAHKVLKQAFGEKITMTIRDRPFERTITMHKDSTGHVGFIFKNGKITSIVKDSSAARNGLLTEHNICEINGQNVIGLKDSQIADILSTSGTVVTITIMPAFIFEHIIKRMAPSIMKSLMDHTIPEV
Chain of UniProt Q96MF7 (Q96MF7 whole entry, one chain of several): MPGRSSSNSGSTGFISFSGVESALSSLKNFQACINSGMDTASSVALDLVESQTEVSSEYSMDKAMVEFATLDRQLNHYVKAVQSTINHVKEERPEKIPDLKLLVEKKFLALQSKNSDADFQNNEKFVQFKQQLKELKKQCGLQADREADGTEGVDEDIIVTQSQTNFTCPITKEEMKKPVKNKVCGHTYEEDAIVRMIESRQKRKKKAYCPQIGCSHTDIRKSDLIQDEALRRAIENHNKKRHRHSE
Chain of UniProt Q99081 (Q99081 whole entry, one chain of several): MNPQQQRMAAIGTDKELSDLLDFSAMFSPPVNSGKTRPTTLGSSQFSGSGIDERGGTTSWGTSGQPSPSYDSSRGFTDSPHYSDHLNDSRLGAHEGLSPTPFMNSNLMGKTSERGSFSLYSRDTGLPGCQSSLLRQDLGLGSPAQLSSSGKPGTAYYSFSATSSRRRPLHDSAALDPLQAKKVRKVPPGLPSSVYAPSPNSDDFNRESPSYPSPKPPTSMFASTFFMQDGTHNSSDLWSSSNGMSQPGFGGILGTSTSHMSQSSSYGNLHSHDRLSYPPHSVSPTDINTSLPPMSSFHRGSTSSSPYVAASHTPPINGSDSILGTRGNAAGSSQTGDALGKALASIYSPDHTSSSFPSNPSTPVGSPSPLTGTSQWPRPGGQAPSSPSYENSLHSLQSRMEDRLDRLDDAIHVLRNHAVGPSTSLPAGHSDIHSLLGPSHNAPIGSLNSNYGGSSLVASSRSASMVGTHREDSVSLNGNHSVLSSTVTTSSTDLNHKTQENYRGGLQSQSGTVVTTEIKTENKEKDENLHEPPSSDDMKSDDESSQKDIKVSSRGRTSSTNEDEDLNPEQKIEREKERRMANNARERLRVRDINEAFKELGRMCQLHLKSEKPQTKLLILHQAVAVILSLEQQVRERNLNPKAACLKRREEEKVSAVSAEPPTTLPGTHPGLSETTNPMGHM
Chain of UniProt Q6ZRP7 (Q6ZRP7 whole entry, one chain of several): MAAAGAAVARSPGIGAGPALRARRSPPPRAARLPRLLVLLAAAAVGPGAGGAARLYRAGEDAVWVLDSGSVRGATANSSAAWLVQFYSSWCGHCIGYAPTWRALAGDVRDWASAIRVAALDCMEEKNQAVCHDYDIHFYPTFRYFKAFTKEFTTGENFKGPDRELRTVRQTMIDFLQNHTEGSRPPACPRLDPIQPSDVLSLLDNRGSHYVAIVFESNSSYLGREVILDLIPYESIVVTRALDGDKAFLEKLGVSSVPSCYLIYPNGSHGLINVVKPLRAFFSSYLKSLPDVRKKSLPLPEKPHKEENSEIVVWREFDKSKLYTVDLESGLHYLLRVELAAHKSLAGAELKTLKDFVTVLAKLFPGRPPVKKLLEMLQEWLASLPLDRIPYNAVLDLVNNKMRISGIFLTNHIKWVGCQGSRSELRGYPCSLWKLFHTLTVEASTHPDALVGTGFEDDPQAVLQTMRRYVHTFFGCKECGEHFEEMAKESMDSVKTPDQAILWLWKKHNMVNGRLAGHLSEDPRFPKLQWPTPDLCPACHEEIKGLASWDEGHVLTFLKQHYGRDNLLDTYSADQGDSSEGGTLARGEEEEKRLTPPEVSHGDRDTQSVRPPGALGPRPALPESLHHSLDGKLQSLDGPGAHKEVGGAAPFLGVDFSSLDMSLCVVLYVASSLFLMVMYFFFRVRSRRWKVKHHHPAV
Chain of UniProt Q8WV92 (Q8WV92 whole entry, one chain of several): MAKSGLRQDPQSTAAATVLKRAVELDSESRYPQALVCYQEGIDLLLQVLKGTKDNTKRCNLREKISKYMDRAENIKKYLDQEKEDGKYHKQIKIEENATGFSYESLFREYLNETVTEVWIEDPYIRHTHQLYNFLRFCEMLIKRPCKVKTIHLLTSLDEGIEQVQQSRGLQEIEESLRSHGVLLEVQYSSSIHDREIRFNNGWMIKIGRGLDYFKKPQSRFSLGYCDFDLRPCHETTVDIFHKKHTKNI
Chain of UniProt P29692 (P29692 whole entry, one chain of several): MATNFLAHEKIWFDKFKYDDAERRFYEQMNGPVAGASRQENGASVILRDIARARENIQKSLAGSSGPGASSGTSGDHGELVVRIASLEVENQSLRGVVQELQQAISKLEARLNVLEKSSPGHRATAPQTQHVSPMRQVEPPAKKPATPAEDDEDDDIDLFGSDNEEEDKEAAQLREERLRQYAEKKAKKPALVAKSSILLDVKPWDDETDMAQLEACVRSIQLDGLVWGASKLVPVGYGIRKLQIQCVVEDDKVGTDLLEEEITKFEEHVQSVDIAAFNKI
Chain of UniProt P08575 (P08575 whole entry, one chain of several): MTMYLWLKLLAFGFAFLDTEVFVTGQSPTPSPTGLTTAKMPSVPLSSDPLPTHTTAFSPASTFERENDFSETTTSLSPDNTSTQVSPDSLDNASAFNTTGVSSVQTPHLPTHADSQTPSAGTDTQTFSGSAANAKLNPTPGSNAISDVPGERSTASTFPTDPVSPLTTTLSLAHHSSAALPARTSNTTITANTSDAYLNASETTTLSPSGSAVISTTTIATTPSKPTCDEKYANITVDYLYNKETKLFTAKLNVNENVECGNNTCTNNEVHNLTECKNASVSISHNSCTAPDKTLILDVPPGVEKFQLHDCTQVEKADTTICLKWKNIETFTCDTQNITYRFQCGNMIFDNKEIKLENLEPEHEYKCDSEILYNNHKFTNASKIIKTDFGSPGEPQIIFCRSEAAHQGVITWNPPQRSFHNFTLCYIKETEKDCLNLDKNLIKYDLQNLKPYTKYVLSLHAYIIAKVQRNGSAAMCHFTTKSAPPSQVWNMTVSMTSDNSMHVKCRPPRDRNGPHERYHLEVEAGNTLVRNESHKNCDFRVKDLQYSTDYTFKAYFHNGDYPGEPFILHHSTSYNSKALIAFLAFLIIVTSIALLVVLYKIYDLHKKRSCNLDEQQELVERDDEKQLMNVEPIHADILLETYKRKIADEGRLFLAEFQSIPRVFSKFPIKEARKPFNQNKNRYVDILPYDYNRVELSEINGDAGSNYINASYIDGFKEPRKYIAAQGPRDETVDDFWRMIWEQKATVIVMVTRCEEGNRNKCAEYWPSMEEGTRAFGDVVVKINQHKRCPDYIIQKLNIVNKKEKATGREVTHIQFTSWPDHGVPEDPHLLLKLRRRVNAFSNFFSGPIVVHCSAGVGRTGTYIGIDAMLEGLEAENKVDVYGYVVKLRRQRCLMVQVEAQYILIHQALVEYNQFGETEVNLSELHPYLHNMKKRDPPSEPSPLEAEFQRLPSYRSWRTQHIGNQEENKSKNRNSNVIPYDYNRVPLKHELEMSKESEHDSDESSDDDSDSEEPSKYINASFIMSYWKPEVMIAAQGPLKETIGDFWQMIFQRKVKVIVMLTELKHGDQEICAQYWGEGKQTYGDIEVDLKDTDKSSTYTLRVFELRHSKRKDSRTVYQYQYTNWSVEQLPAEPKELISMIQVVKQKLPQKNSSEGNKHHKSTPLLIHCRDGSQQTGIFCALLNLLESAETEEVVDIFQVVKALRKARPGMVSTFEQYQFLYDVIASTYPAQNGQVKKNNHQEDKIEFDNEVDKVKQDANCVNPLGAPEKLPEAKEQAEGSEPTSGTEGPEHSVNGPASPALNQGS
Chain of UniProt O43678 (O43678 whole entry): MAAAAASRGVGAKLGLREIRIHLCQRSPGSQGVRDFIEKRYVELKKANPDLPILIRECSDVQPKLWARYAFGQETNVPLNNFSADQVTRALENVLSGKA

Target	NP40-soluble protein abundance (concentration: 1mM)	NP40-soluble protein abundance (concentration: 2mM)	NP40-soluble protein abundance (concentration: 4mM)	NP40-soluble protein abundance (concentration: 6mM)	NP40-soluble protein abundance (concentration: 8mM)	NP40-soluble protein abundance (concentration: 10mM)
A0A087X176|Q6ZRP7 (UniProt Q6ZRP7)	0.958 ± 0.057	0.983 ± 0.011	0.961 ± 0.028	0.99 ± 0.029	0.953 ± 0.026	0.96 ± 0.037
UniProt A0FGR8-2|H7BXI1|A0FGR8-6	1 ± 0.026	1.02 ± 0.025	1.02 ± 0.015	0.997 ± 0.052	1.02 ± 0.03	1.02 ± 0.047
NDUFA2 (UniProt O43678)	0.882 ± 0.1	0.874 ± 0.16	0.924 ± 0.1	0.985 ± 0.21	0.876 ± 0.081	0.835 ± 0.13
E9PRY8|P29692|P29692-2|P29692-3|P29692-4 (UniProt P29692)	0.959 ± 0.054	0.931 ± 0.034	0.894 ± 0.03	0.912 ± 0.091	0.88 ± 0.042	0.865 ± 0.015
SPTLC1 (UniProt O15269)	0.993 ± 0.026	0.998 ± 0.032	0.997 ± 0.027	0.93 ± 0.096	0.998 ± 0.024	1 ± 0.049
A0A0A0MSK4|Q86YR5|Q86YR5-4 (UniProt Q86YR5)	0.972 ± 0.037	0.99 ± 0.074	0.9991 ± 0.0089	1.018 ± 0.0076	0.96 ± 0.021	0.981 ± 0.05
E5RFJ1|Q96MF7 (UniProt Q96MF7)	1.04 ± 0.053	1.04 ± 0.012	1.03 ± 0.017	1.09 ± 0.036	1.01 ± 0.018	1 ± 0.034
A0A0A0MT22|M9MML4|P08575|P08575-2|X6R433 (UniProt P08575)	0.946 ± 0.026	0.9679 ± 0.0084	0.9321 ± 0.0056	0.967 ± 0.014	0.918 ± 0.018	0.943 ± 0.036
H0YNP8|Q99081-3|Q99081 (UniProt Q99081)	0.923 ± 0.056	0.935 ± 0.039	0.915 ± 0.041	0.938 ± 0.027	0.916 ± 0.018	0.921 ± 0.046
J3KQ34|Q9H9Q2 (UniProt Q9H9Q2)	0.89 ± 0.097	0.87 ± 0.04	0.855 ± 0.072	0.873 ± 0.093	0.878 ± 0.032	0.77 ± 0.1
K7ELH7|K7ENE2|Q8IVV7 (UniProt Q8IVV7)	1.04 ± 0.13	0.979 ± 0.11	1 ± 0.032	0.867 ± 0.075	0.931 ± 0.094	0.92918 ± 9.2e-06
H7C3Q6|Q8WV92|B8ZZL5 (UniProt Q8WV92)	1.85 ± 0.55	1.9 ± 0.66	1.92 ± 0.67	1.9 ± 0.76	1.97 ± 0.67	1.94 ± 0.67
E9PL53|J3KND1 (UniProt Q96ER3)	0.966 ± 0.034	0.9715 ± 0.0057	0.951 ± 0.013	0.997 ± 0.019	0.9485 ± 0.0047	0.925 ± 0.011
UniProt O00560|O00560-2	0.95 ± 0.073	0.946 ± 0.041	0.937 ± 0.04	0.896 ± 0.077	0.9459 ± 0.0062	0.957 ± 0.031
UniProt O15379|O15379-2	1 ± 0.019	0.9928 ± 0.0062	0.985 ± 0.04	0.994 ± 0.053	1.04 ± 0.044	1.03 ± 0.065

Source: the supplement of paper PMC6411743
